Rows were chosen to be rich in hits. Some 12% of all compounds tested hit in one or more screens of this group.
AmpC inh detg: inhibitors of E. coli AmpC beta-lactamase with detergent; P00811; actives 0.041% (n = 370,000); Potency, µM (doses to about 114 µM), inactives show at the top dose activity change, negative = inhibition, usual class: inhibitors; AmpC hydrolysis of nitrocefin, absorbance 480 nm, 0.01% Triton;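 note: 0% = no-compound wells and -100% = no-enzyme wells; nearly all actives have a fitted effect of over 25% in size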
Target sequence (P00811 whole entry, looked up): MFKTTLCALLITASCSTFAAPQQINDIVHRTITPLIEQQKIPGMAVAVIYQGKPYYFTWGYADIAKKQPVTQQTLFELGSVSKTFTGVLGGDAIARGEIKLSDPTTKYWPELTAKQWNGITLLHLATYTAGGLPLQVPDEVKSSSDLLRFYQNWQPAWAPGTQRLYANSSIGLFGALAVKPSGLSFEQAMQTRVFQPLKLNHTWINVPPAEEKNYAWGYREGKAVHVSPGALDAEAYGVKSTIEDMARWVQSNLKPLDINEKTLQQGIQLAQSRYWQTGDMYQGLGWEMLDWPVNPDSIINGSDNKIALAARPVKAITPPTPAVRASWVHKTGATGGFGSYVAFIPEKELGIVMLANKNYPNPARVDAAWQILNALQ
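AmpC (5.3 nM in the dispensed reagent) in 20 mM phosphate pH 7.0 with 0.01% (detergent screen) or 0.0001% Triton X-100 was preincubated with compounds for 15 min at room temperature. Nitrocefin was then added from an 800 uM solution, and hydrolysis was followed at 480 nm.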
SARS PLpro yeast: inhibitors of SARS-CoV papain-like protease in yeast; S. cerevisiae expressing SARS-CoV PLpro, growth rescue; Potency, µM (highest dose often 32.9 µM), inactives show at the top dose activity, positive = growth rescue, most hits filed as activators; actives 0.19% (n = 330,000); AID 485353; calls by dose curve; note: 0% is about no effect; nearly all actives have a fitted effect of over 55% in size
Pf growth 48h: P. falciparum growth inhibition at 48 hours (one generation); AID 504832; P. falciparum luciferase growth in erythrocytes, 48 h; Potency, µM (series often up to 28.7 µM), without a hit: at the top dose activity change, negative = inhibition, most hits filed as inhibitors; actives 5.9% (n = 310,000); note: % is set by controls: 0 for no effect and ±100 for the full control effect
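Cell-based growth assay: transgenic P. falciparum expressing firefly luciferase, cultured in red cells within RPMI 1640 containing 0.5% w/v Albumax, 24 mM bicarbonate and gentamycin. A drop in luciferase activity indicates inhibition.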
Pf growth 96h: P. falciparum growth inhibition at 96 hours; P. falciparum luciferase reporter growth, 96 h; actives 6.9% (n = 320,000); Potency, µM (highest dose often 28.7 µM), without a hit: at the top dose activity change, negative = inhibition, most hits filed as inhibitors; note: % is set by controls: 0 for no effect and ±100 for the full control effect
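Two-generation exposure (96 h) targets delayed-death phenotype. Reporter parasites carrying integrated firefly luciferase, in red cells at 2% hematocrit and 0.05% parasitemia final, kept at 37 C, 5% CO2; luminescence loss indicates inhibition.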
AmpC inh no detg: AmpC beta-lactamase inhibition without detergent; AmpC nitrocefin hydrolysis, absorbance 480 nm, 0.0001% Triton; Potency, µM (doses to about 57.1 µM), for the others: top-dose activity change, negative = inhibition, usual class: inhibitors; actives 0.52% (n = 330,000); AID 485341;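 note: plate controls were no compound for no effect and no enzyme for full effect; nearly all actives have a fitted effect of over 20% in size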
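AmpC (5.3 nM in the dispensed reagent) in 20 mM phosphate pH 7.0 with 0.01% (detergent screen) or 0.0001% Triton X-100 was preincubated with compounds for 15 min at room temperature. Nitrocefin was then added from an 800 uM solution, and hydrolysis was followed at 480 nm.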
Sm TGR block: inhibitors of Schistosoma mansoni thioredoxin glutathione reductase. purified TGR, DTNB reduction, TNB absorbance 405 nm. Q962Y6. Potency, µM (doses to about 114 µM), for the others: at the highest dose activity change, negative = inhibition, actives largely listed as inhibitors. actives 3% (n = 360,000). AID 485364; note: % is set by controls: 0 for no effect and ±100 for the full control effect; nearly all actives have a fitted effect of over 60% in size
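Kinetic colorimetric format: TGR-catalysed, NADPH-driven DTNB reduction monitored via TNB absorbance. Enzyme dispensed at 20 nM; compound exposure 15 min at room temperature before reaction start.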
Numbers without * were called inactive; [ ] = another dose, or the depositor's remark. Unless noted, calls come from the whole dose curve; as a rule, active = well fitted curve in the direction sought with a large enough effect; inconclusive = small, poorly fitted or top-dose-only effect, or another doubt; inactive = no such curve, though single readings can be large; an effect the other way counts as inactive or inconclusive. Potency is the fitted concentration of half-maximal effect.

COc1cccc(OCc2cc(=O)n3cc(C)sc3n2)c1 was read as AmpC inh detg -4% and Sm TGR block -1%.
`CCC(C)[C@H](NC(=O)NCCCOC(C)C)C(=O)OC` (stereo not given in full) gave AmpC inh detg 5%, SARS PLpro yeast -1%, Pf growth 48h -25%, Pf growth 96h 12µM*, AmpC inh no detg -6% and Sm TGR block 10%.
Screening C/C(=N\NC(=O)COc1ccccc1-c1ccccc1)c1ccccn1 returned AmpC inh detg -13%, SARS PLpro yeast -3%, Pf growth 48h 2.1µM*, Pf growth 96h inconclusive, AmpC inh no detg -31%[11.4 µM] and Sm TGR block 6%.
`COc1ccc(CNCCc2c[nH]c3ccccc23)c(OC)c1C` gave AmpC inh detg 6%, SARS PLpro yeast -2%, Pf growth 48h inconclusive, Pf growth 96h 2.9µM*, AmpC inh no detg 13% and Sm TGR block 8%.
For C=CCN(c1ccccc1Cl)S(=O)(=O)c1cccc(C(=O)OCC(=O)N(C)C2CCS(=O)(=O)C2)c1 (stereo not given) the results were AmpC inh detg 2%, SARS PLpro yeast -1%, Pf growth 48h -30%, Pf growth 96h -7%[5.75 µM], AmpC inh no detg 159% and Sm TGR block -6%.
CCCOc1cccc(C2c3c(oc4ccc(F)cc4c3=O)C(=O)N2c2nc(C)c(C(C)=O)s2)c1 (stereo not given) was read as AmpC inh detg 20% and Sm TGR block -2%.
Screening CC1CCCC(NC(=O)C2N(CCCN3CCCC3)C(=O)C3C(C(=O)Nc4ccc(Cl)cc4)C4C=CC32O4)C1C (stereo not given) returned AmpC inh detg -4%, SARS PLpro yeast 0%, Pf growth 48h inconclusive, Pf growth 96h 5.9µM*, AmpC inh no detg 67% and Sm TGR block 3%.
COc1ccc(CCNC(=O)CCCCn2c(=O)c3ccccc3n(Cc3cc(C)ccc3C)c2=O)cc1OC was read as AmpC inh detg 22% and Sm TGR block 0%.
`COc1ccc(CCNCc2cccn2C)cc1` gave AmpC inh detg -1%, SARS PLpro yeast 0%, Pf growth 48h -17%, Pf growth 96h 1.5µM*, AmpC inh no detg -18% and Sm TGR block inconclusive.
Screening O=C(c1cccc2ccccc12)N1CCN(c2ccc([N+](=O)[O-])c(NCc3ccco3)c2)CC1 returned AmpC inh detg inconclusive, SARS PLpro yeast -14%, Pf growth 48h inconclusive, Pf growth 96h 85%, AmpC inh no detg -14% and Sm TGR block 4%.
`Cc1cccn2c(=O)c(C=C(C#N)C#N)c(N3CCN(C)CC3)nc12` gave AmpC inh detg -5%, SARS PLpro yeast -1%, Pf growth 48h -3%, Pf growth 96h 7.4µM*, AmpC inh no detg -27% and Sm TGR block -13%.
`COCC(C)OC(=O)c1c(N)n(-c2ccc(OC)c(OC)c2)c2nc3ccccc3nc12` (stereo not given) gave AmpC inh detg 6%, SARS PLpro yeast 1%, Pf growth 48h 23%, Pf growth 96h -2%, AmpC inh no detg -10% and Sm TGR block 14%.
COc1ccccc1NS(=O)(=O)c1cc(N)ccc1N1CCCCC1 was read as AmpC inh detg -1%, SARS PLpro yeast 11%, Pf growth 48h 15µM*, Pf growth 96h -12% and AmpC inh no detg -25%.
For COc1cc(OC)c(Nc2nc3ccccc3c3nncn23)cc1Cl the results were AmpC inh detg -6% and Sm TGR block -12%.
`Cc1ccc(Cl)cc1NCc1nnc2n1CCCCC2` gave AmpC inh detg 13% and Sm TGR block 1%.
